Rows were chosen to be rich in hits. Some 28% of all compounds tested hit in one or more screens of this group.
D1 allo mod = allosterically modulates the human D1 dopamine receptor. AID 641. 58,000 tested, 5.9% active. B-score at 10 µM. HEK293 D1, CRE-luciferase, dopamine EC30 potentiation; actives deviate in either direction;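 active = luminescence count or its row- and column-corrected plate score outside the 99.7% band of the plate's sample wells, on either side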
CYP2C9 act = increases human cytochrome P450 2C9 activity; activation factor at 5 µM; 96,000 tested, 1.4% active; AID 1024; recombinant CYP2C9, luciferin-H conversion, luminescence; stronger effect = higher value; factor 1 = untreated enzyme, 0 = blocked;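 active = activation factor of 2 or more for CYP2C9 at a 5 µM dose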
CYP2C19 inh = blocks human cytochrome P450 2C19; P33261; CYP2C19 Supersomes, luciferin-H EGE luminescence, 30 min; inhibition, % at 5 µM; 96,000 tested, 21% active; AID 778;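 active = CYP2C19 inhibition above a set limit at 5 µM in the primary screen, cut at about 50% in these data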
Target sequence (P33261 whole entry, looked up): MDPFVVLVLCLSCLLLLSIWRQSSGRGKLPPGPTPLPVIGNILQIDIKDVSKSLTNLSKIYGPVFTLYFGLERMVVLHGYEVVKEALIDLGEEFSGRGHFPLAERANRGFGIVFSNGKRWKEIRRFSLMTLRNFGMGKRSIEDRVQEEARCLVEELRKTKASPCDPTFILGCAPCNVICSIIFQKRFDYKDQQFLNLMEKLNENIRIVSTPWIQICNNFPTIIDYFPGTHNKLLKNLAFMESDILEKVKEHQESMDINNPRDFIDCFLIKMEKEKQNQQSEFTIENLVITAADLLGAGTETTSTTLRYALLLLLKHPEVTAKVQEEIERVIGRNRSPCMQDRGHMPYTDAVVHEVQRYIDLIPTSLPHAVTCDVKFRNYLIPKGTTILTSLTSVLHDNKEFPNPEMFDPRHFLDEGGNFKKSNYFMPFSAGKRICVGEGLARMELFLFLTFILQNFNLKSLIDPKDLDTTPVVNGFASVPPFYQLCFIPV
CYP2C19 act = increases human CYP2C19 enzyme activity. AID 1025. 96,000 tested, under 10 active. P33261. activation factor at 5 µM. recombinant CYP2C19, luciferin-H EGE luminescence; stronger effect = higher value; 0 = fully inhibited enzyme, 1 = untreated enzyme;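 active = activation factor of at least 2 at 5 µM in the primary screen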
DAT uptake mod = human DAT dopamine uptake with cocaine, either direction; LLC-PK1 hDAT cells, [14C]-dopamine uptake with cocaine IC80; actives deviate in either direction; B-score at 10 µM; AID 449768; 110,000 tested, 1.3% active;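 active = Z score or B-score, a plate-position-corrected score, falls beyond the plate's 99.7% confidence bounds, in either direction; inactive = both scores lie inside the 99.7% bounds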
CYP2C9 inhib = blocks human cytochrome P450 2C9; 96,000 tested, 20% active; CYP2C9 Supersomes, luciferin-H conversion, luminescence; inhibition, % at 5 µM;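 active = blocking of liver enzyme CYP2C9 beyond about 50% at 5 µM, limit read from the data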
Of the large screens only hits and unclear results are named; the others gave an inactive call.

CC12CN3CC(C)(CN(C1)C31CCOCC1)C2=O	none (no result: D1 allo mod, CYP2C9 act, CYP2C19 inh, CYP2C19 act, CYP2C9 inhib)
Cc1ccc2c(c1)[C@@H]1CN(C)CC[C@@H]1N2C(=O)Nc1cccc(C(F)(F)F)c1	D1 allo mod -4.78
CC(C)(C)N1Cc2ccccc2C1=N	none (no result: D1 allo mod)
Cc1ccc2c(c1)C1CN(C)CCC1N2C(=O)c1ccc(Br)o1 (stereo not drawn)	D1 allo mod -3.13
Oc1cccc(/C=N/NP(=S)(c2ccccc2)c2ccccc2)c1	CYP2C19 inh 94, CYP2C9 inhib 99 (no result: D1 allo mod)
COc1cccc2c1O[C@H]1C(=O)CC[C@H]3CN(C)CCC231 (stereo partly drawn)	none (no result: D1 allo mod, CYP2C9 act, CYP2C19 inh, CYP2C19 act, CYP2C9 inhib)
CN(C)CC1CSCCC1(O)c1ccccc1 (stereo not drawn)	none (no result: D1 allo mod, CYP2C9 act, CYP2C19 inh, CYP2C19 act, CYP2C9 inhib)
O=C(COc1ccc2ccccc2c1)N1CCN(Cc2c[nH]c3ccccc23)CC1	none (no result: D1 allo mod)
CC(C(=O)N1CCC2(CC1)OCCO2)C1Sc2ccccc2NC1=O (stereo not drawn)	CYP2C19 inh 95
Cc1cccc(N2C(=O)CC(=O)NC2=O)c1	none
CC(=O)c1cccc(OCC(O)CN2CC=C(c3ccccc3)CC2)c1 (stereo not drawn)	CYP2C19 inh 55.2, CYP2C9 inhib 51.2
COc1ccc(C(CC(=O)N2CCC3(CC2)OCCO3)NS(=O)(=O)c2ccc(OC)cc2)cc1 (stereo not drawn)	none
Nc1c(C(=O)NC2CCCC2)c2nc3ccccc3nc2n1CC1CCCO1 (stereo not drawn)	none (no result: D1 allo mod)
Nc1ccccc1C(=O)OC1CSC1	none
Cc1ccc(-n2c(O)c(C=NC3CCCC3)c(=O)[nH]c2=O)c(C)c1	CYP2C19 inh 94
N#Cc1c(/N=C/c2c(O)n(Cc3ccco3)c(=O)[nH]c2=O)sc2c1CCCC2	none
CCOC(=O)C1SC2(C(F)F)CC1(O)c1c(c(OC)c3occc3c1OC)O2 (stereo not drawn)	CYP2C19 inh 100.0, CYP2C9 inhib 96.9
CCn1c(=O)cc(SCC(=O)N2CCC3(CC2)OCCO3)c2ccccc21	CYP2C9 act 2.2 (no result: D1 allo mod)
COc1nc(NC(C)C)nc(NC(C)C)n1	none (no result: D1 allo mod)
CCCCn1c(O)c(C=NC2CCCCC2N)c(=O)[nH]c1=O (stereo not drawn)	DAT uptake mod -8.77
COC(=O)C(O)(c1c(C)[nH]c2ccccc12)C(F)(F)F (stereo not drawn)	none (no result: D1 allo mod)
O=C(CCc1nc(-c2ccccc2F)no1)N1CCC2(CC1)OCCO2	none
O=c1[nH]c(=O)n(Cc2ccco2)c(O)c1C=NCc1cccs1	none
COc1cccc(Oc2c(C)oc3cc(OC(=O)N(C)C)ccc3c2=O)c1	CYP2C19 inh 84.7
CCOC(=O)c1c(C)n(CCN2CCN(C)CC2)c2ccc(OC)cc12	none (no result: D1 allo mod)
O=C(CN1C(=O)CN=C(c2ccccc2)c2ccccc21)NCc1ccco1	none
O=C(CNS(=O)(=O)c1cccs1)N1CCC2(CC1)OCCO2	CYP2C19 inh 52
COC(=O)C1=C(c2ccc(S(C)(=O)=O)cc2)C[C@@H]2CC[C@H]1N2C(=O)NCc1ccco1	none (no result: D1 allo mod, CYP2C9 act, CYP2C19 inh, CYP2C19 act, CYP2C9 inhib)
Cc1ccc(-n2c(O)c(C=NC3CCCCC3N)c(=O)[nH]c2=O)cc1C (stereo not drawn)	none
CCOP(=O)(OCC)C(NC(=O)c1ccc(Cl)cc1)=C(Cl)Cl	CYP2C19 inh 63.9 (no result: D1 allo mod)
CCCCOC(=O)C1=C(N)OC2=C(C(=O)CC(C)(C)C2)[C@]12C(=O)N(C)c1ccccc12	none
COc1ccc2c(c1)c(C(=O)O)c(C)n2CC(C)C	CYP2C19 inh 84.7 (no result: D1 allo mod)
COc1ccc(CCC(=O)N2CCC3(CC2)OCCO3)cc1	CYP2C19 inh 75 (no result: D1 allo mod)
CCCCN1C(=O)NC(=O)C2(Cc3c(nc4ccccn4c3=O)N3CCc4ccccc4C32)C1=O (stereo not drawn)	none
COc1ccc(C2NCc3ccc4c(c3-n3cccc32)OCO4)cc1O (stereo not drawn)	CYP2C19 inh 68.1
O=c1cccc2n1CC1CC2CN(C(c2cccc(F)c2)c2sc3ncnn3c2O)C1 (stereo not drawn)	none
Cc1ccc(-c2nc(CS(=O)CC(=O)N3CCC4(CC3)OCCO4)c(C)o2)cc1 (stereo not drawn)	none
Cc1cccc(C)c1NC1=NCCCCS1	none
Cc1c2cnn(CC(=O)N3CCC4(CC3)OCCO4)c(=O)c2c(C)n1Cc1ccccc1	none
O=C(c1cccs1)c1cn(Cc2ccccc2Cl)c2ccccc12	CYP2C9 inhib 62.5 (no result: D1 allo mod)
COC(=O)C1=C(c2cccc(OC)c2OC)C[C@@H]2CC[C@H]1N2C(=O)NC(C)C	none (no result: D1 allo mod, CYP2C9 act, CYP2C19 inh, CYP2C19 act, CYP2C9 inhib)
C=CCN1C(=O)NC(=O)/C(=C/c2ccc(OC)c(CSc3ccccn3)c2)C1=O	CYP2C19 inh 52.1 (no result: D1 allo mod)
C=CCn1c(O)c(C(CC)=NCCCO)c(=O)[nH]c1=O	none
O=C(COc1ccc(Br)cc1)N1CCN(Cc2c[nH]c3ccccc23)CC1	CYP2C19 inh 86, CYP2C9 inhib 89 (no result: D1 allo mod, DAT uptake mod)
O=c1[nH]c(=S)n(Cc2ccco2)c(O)c1C=NCc1cccs1	CYP2C9 inhib 59 (no result: D1 allo mod)
CCOC(=O)c1c(C)n(CCOC)c2ccc(O)cc12	CYP2C19 inh 69.2
Cc1cc(NC(=O)COC(=O)c2c(C)nn(Cc3ccccc3Cl)c2Cl)no1	none
CCOC(=O)c1c(-n2c(C)cc(/C=C3\C(=O)NC(=O)N(C)C3=O)c2C)sc2c1CCCC2	CYP2C9 inhib 71 (no result: D1 allo mod)
O=C(CN1CC=C(c2ccccc2)CC1)NC(=O)NCc1ccco1	none (no result: D1 allo mod)
O=C(COc1ccccc1)N1CCN(C2CC3CCC2C3)CC1 (stereo not drawn)	none (no result: D1 allo mod, CYP2C9 act, CYP2C19 inh, CYP2C19 act, CYP2C9 inhib)
CC(C)NC(=O)Cn1cc(C(=O)c2ccccc2F)c2ccccc21	CYP2C19 inh 50 (no result: D1 allo mod)
CCn1c(O)c(C=NCc2cccs2)c(=O)[nH]c1=O	none
CC(C)OCCCNC(=O)c1c(N)n(Cc2cccs2)c2nc3ccccc3nc12	CYP2C9 inhib 91.0
Cc1sc2c(c1C)C(c1ccc(C(C)(C)C)cc1)=NCC(=O)N2CC(=O)Nc1nccs1	none (no result: D1 allo mod)
CCOC(=O)c1c(N)n(CCCOC(=O)c2ccco2)c2nc3ccccc3nc12	CYP2C19 inh 66, CYP2C9 inhib 86
CCn1nc(-c2ccccc2)nc2c(=O)n(C)c(=O)nc1-2	D1 allo mod -8.71 (no result: CYP2C9 act, CYP2C19 inh, CYP2C19 act, CYP2C9 inhib)
CCN1CCN(c2nc3c(c(=O)[nH]2)CCCC3)CC1	none
Oc1ccc(C2NCc3ccccc3-n3cccc32)cc1Cl (stereo not drawn)	CYP2C19 inh 98.2, CYP2C9 inhib 88.9
C=CCn1c(O)c(C(CC)=NCc2cc(OC)cc(OC)c2)c(=O)[nH]c1=O	CYP2C9 inhib 95.1
CCN1C[C@]2(COC)CC[C@H](OC)[C@@]34C5C[C@H]6C(=O)C5[C@](O)(C[C@H]6OC)[C@@](O)(C(OC)C23)[C@@H]14 (stereo partly drawn)	none (no result: D1 allo mod, CYP2C9 act, CYP2C19 inh, CYP2C19 act, CYP2C9 inhib)
CCOC(=O)C(C)(CC)NC(=O)CSP(=S)(OCC)OCC (stereo not drawn)	CYP2C19 inh 98, CYP2C9 inhib 91 (no result: D1 allo mod)
CCCC12CN3CC(CCC)(CN(C1)C3c1ccccn1)C2=O (stereo not drawn)	none (no result: D1 allo mod)

Source: PubChem
